Results taken from PubChem BioAssay (NCATS).
Inconclusive results are not listed. The source made the active and inactive calls. Calls follow the shape of the dose curve; as a rule, active = well fitted inhibition curve with a large enough effect; inconclusive = small, poorly fitted or top-dose-only effect; inactive = no such curve, though single readings can be large or run the other way.

These molecules were tested against Cytochrome P450 3A4 (Homo sapiens) (UniProt P08684) (assay: qHTS Assay for Inhibitors and Substrates of Cytochrome P450 3A4 (AID 884; also: nearly all actives have a fitted effect of over 50% in size)). Settings: recombinant CYP3A4, Luciferin-PPXE luminescence; series mostly up to 57.1 µM.
Sequence of Cytochrome P450 3A4 (Homo sapiens) (P08684 whole entry, looked up): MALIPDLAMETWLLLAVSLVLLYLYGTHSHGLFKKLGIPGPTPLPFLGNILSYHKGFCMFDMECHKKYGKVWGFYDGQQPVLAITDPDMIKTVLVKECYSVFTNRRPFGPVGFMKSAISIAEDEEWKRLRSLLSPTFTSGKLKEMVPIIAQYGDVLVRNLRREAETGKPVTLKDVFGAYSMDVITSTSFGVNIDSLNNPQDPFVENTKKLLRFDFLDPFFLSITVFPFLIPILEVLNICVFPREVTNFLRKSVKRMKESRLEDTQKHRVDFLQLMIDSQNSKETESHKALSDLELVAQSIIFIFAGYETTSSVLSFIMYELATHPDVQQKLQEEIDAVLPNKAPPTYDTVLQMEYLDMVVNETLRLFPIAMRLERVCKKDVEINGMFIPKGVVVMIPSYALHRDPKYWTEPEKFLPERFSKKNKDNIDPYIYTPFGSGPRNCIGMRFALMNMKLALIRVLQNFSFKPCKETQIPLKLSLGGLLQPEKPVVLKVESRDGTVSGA
In short: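 20 nM human CYP3A4 with 25 uM Luciferin-PPXE (at KM) in 200 mM KPO4, preincubated 10 min with compound; NADPH regeneration started a 60 min RT reaction. Luciferin detected by luminescence, normalized to 57 uM ketoconazole as full inhibition.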
Potency is read from the fitted curve at half-maximal effect.

Potency, active:
FC(F)(F)c1ccc(C2[C@H]3CN(Cc4cccnc4)[C@H](c4ccccc4)C34CC2(c2ccccc2)C4)cc1 (stereo partly drawn) 3.16 µM
COc1cccc([C@@H]2Oc3ccc(OC)cc3C(=O)[C@H]2O)c1 3.98 µM
CN1C[C@@H]2C(c3ccc(Cl)nc3)C3(c4cccnc4)CC2(C3)[C@H]1c1ccccc1 (stereo partly drawn) 7.94 µM
CCC1=C(OC(=O)N(CC)CC)N2C(=O)OC(=NCCc3c[nH]c4ccccc34)[C@]2(C)[C@H]2C1=CC[C@H]1C(=O)N(CC)C(=O)[C@H]12 1.26 µM
[C-]#[N+]/C(C#N)=C\c1cc(C(C)(C)C)c(O)c(C(C)(C)C)c1 3.98 µM
CCC1=C(OC(=O)N(CC)CC)N2C(=O)OC(=NCCc3c[nH]c4ccccc34)[C@]2(Cc2ccccc2)[C@H]2C1=CC[C@H]1C(=O)N(CC(=O)OC)C(=O)[C@H]12 2.51 µM
COC(=O)c1ccc(C(NC(=O)OCc2ccccc2)/C(=C/[C@@H](C)C(=O)Nc2ccc(OC)cc2)c2cccnc2)cc1 (stereo partly drawn) 1 µM
COC(=O)[C@H]1C[C@H]2CC[C@H](O)C[C@H]2N1Cc1c(F)cccc1Cl 12.6 µM
COC(=O)c1ccc(C(NC(=O)OCc2ccccc2)/C(=C/[C@@H](C)C(=O)N[C@@H](CO)Cc2ccccc2)c2cccnc2)cc1 (stereo partly drawn) 1 µM
CCCNC(=O)OC[C@H]1O[C@@H](CCO/N=C2/[C@H]3O[C@@H]3[C@@H](O)[C@H]3[C@H]2CCn2c(=O)n(-c4ccccc4)c(=O)n23)C=C[C@@H]1Oc1ccc(OC)cc1 3.16 µM
COCCN=C1OC(=O)N2C(=O)C3=C4C(C[C@H]5C(=O)N(CC(=O)OC)C(=O)[C@H]5[C@H]4[C@@]12Cc1ccccc1)[C@H]1C(=O)N(CC(=O)OC)C(=O)[C@H]1[C@H]3C (stereo partly drawn) 15.8 µM
COC(=O)c1cccc(C23CC4(C2)[C@H](CN(Cc2cccnc2)[C@@H]4c2ccccc2)C3c2ccccc2)c1 (stereo partly drawn) 1.58 µM
C/C(CCN1CCCc2nc(C)c(C)cc21)=N\O[C@@H](C)CN1CCCCc2nc(C)c(C)cc21 3.98 µM
CCC1=C2CC[C@H]3C(=O)N(C)C(=O)[C@H]3[C@H]2[C@@]2(C)C(=NCc3ccccc3)OC(=O)N2C1=O 12.6 µM
CCC1=C(OC(=O)N(CC)CC)N2C(=O)OC(=NCC3CC3)[C@]2(Cc2ccccc2)[C@H]2C1=CC[C@H]1C(=O)N(CC(=O)OC)C(=O)[C@H]12 2 µM
CCC1=C2CC[C@H]3C(=O)NC(=O)[C@H]3[C@H]2[C@@]2(C)C(=NCCc3c[nH]c4ccccc34)OC(=O)N2C1=O 12.6 µM
CCCOc1ccc(Br)cc1-c1cc(-c2ccc(Cl)cc2)[nH]c1-c1ccncc1 1.26 µM
C/C(CCN1CCCCc2nc(C)c(C)cc21)=N\O[C@@H](C)CN1CCCCc2nc(C)c(C)cc21 3.98 µM
CCC1=C2CC[C@H]3C(=O)N(CC)C(=O)[C@H]3[C@H]2[C@@]2(C)C(=NCCc3c[nH]c4ccccc34)OC(=O)N2C1=O 3.98 µM
C=CC[C@@H]1C=C[C@H](O/N=C\[C@@H](C)[C@H](OCc2ccccc2)C(C)C)[C@H](CO)O1 3.98 µM
CCC1=C(OC(=O)N(CC)CC)N2C(=O)OC(=NCCOC)[C@]2(Cc2ccccc2)[C@H]2C1=CC[C@H]1C(=O)NC(=O)[C@H]12 6.31 µM
c1ccc(C2[C@H]3CN(CC4CCCCC4)[C@H](c4ccccc4)C34CC2(c2cccnc2)C4)cc1 (stereo partly drawn) 12.6 µM
CNC1=C(Cl)C(=O)c2ccncc2C1=O 1.58 µM
N#Cc1ccc(C23CC4(C2)[C@H](CN(CC2CCCCC2)[C@@H]4c2ccccc2)C3c2ccccc2)cc1 (stereo partly drawn) 15.8 µM
CC(=O)OC[C@@H]1O[C@H](C/C=N\O[C@@H](C)c2cc(-c3c(C)cc(C)cc3C)no2)C=C[C@@H]1OC(C)=O 3.16 µM
C/C(CCN1CCCCc2nc(C)c(C)cc21)=N\OC[C@@H](O)COCc1ccco1 3.98 µM
CCOC(=O)N/N=C1/C[C@@H](O)[C@@H](O)[C@@H]2[C@@H]3C(=O)N(Cc4ccc5c(c4)OCO5)C(=O)[C@H]3CC[C@@H]12 3.98 µM
CCC1=C(OC(=O)N(CC)CC)N2C(=O)OC(=NCC(=O)OC)[C@]2(C)[C@H]2C1=CC[C@H]1C(=O)N(CC)C(=O)[C@H]12 6.31 µM
